For the assay, the system named is HFF. Nature of the assay: cell viability relative to DMSO control; higher = less cytotoxic. To be noted: 1 µM; 72 h. The procedure: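 Single-dose cytotoxicity screen of the MMV Pandemic Response Box at 1 uM on human foreskin fibroblasts (HFF), 72 h at 37 C. Viability measured by MTT (OD 550 nm) and normalised to the DMSO control (% survival).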
The cell viability is a read-out of living cells in per cent, often relative to untreated cells. On to `O=C(O)/C=C/C=C/c1cccc(Oc2cc(Cl)cc(Cl)c2)c1`, for which the cell viability turned out to be 63.3%.

In the case of `Cc1cc(Nc2ccc(F)cc2)nc(SCc2nc3ccccc3[nH]2)n1`, the cell viability is 66%.

With `NNC(=O)c1ccncc1`, the cell viability worked out at 62.8%.

`OCCCCn1cnc2c(O)nc(NCc3ccc(Cl)c(Cl)c3)nc21` came in with a cell viability of 62.2%.

With `Cc1nc2ccc(Cl)cc2c(-c2ccccc2)c1CC(=O)O`, the cell viability amounted to 77%.

The molecule `CN1CCN(Cc2ccc(-c3cnc4[nH]cc(-c5ccc6[nH]ccc6c5)c4c3)cc2)CC1` showed a cell viability of 75.3%.

For `Cc1cccc(CC(=O)N[C@H]2CCOC2=O)c1`, the cell viability was 77.2%.

`O=C1C=C(c2ccccc2)S(=O)(=O)c2ccccc21` yielded a cell viability of 67.5%.

`CCc1oc2ccccc2c1C(=O)c1ccc(O)cc1` displayed a cell viability of 71.1%.

As to `CN(C)CCCNC(=O)c1ccc(-c2cc(O)c3ncccc3c2)cc1`, the cell viability came out at 67.8%.

As for `CCc1c(O)nc2ccc(F)cc2c1OCC1CCC1`, the cell viability amounted to 56.8%.

With `Fc1ccc(-c2nc(-c3c[nH]c4ccc(Br)cc34)[nH]c2-c2ccc(F)cc2)cc1`, the cell viability was 67.2%.

With `O=C(O)c1ccc(-c2ccc(O[C@H]3O[C@H](CO)[C@@H](O)[C@H](O)[C@@H]3O)cc2)cc1`, the cell viability turned out to be 63.9%.

Take `CC1(C)Cc2c(C#N)c(SCCc3ccccc3)nc(N3CCOCC3)c2CO1`: the cell viability stood at 81.4%.

Turning to `CC(C)Cn1c(=O)n(C)c(=O)c2c(-c3cncn3C)n(Cc3cccc4ccccc34)nc21`, the cell viability came to 63.1%.

Molecule `COc1ccc(NC(=O)c2cc3ccccn3n2)cc1` showed a cell viability of 62.2%.

`C[C@@H](NC(=O)c1ccccc1-c1ccccc1)B(O)O`: the cell viability came to 59.6%.

As to `CCCCc1ccc(S(=O)(=O)Nc2cc(C)on2)cc1`, the cell viability came out at 63.3%.

In turn, `CC(C)(C)c1ccc(Oc2ccc(N)cc2)cc1` yielded a cell viability of 68.3%.

`O=C(O)c1cc(-c2ccc(Br)cc2)nc2ccc(Cl)cc12` came in with a cell viability of 57.6%.

Regarding `O=C(CSc1nnc(Br)n1-c1ccc(C2CC2)c2ccccc12)Nc1ccc(C(=O)O)cc1Cl`, the cell viability amounted to 66.5%.

With `Oc1c(C(Nc2nc3ccccc3s2)c2ccc(OC(F)F)cc2)ccc2cccnc12` (stereo not given), the cell viability turned out to be 57.5%.

As for `Cc1ccc(S(=O)(=O)Nc2cccc3cccnc23)cc1`, the cell viability is 84.2%.

In turn, `Nc1nc(N)c2c(Sc3ccccc3)cccc2n1` yielded a cell viability of 68.7%.

Molecule `CC(C)(C)c1cccc(-c2nc3cc(C(=N)N)ccc3[nH]2)c1O` displayed a cell viability of 64.8%.

`c1ccc(Cn2c(-c3ccccn3)nc3ccccc32)cc1` showed a cell viability of 63.2%.

As for `COc1nc2ccc(Br)cc2cc1[C@@H](c1ccccc1)[C@@](O)(CCN(C)C)c1cccc2ccccc12`, the cell viability worked out at 72.3%.

Regarding `O=C(NNC(=S)Nc1ccc(Cl)cc1)c1ccncc1`, the cell viability is 64.2%.

Consider `CN(C(=O)C1(c2ccc(Cl)cc2)CCC1)c1ccccc1`, for which the cell viability came to 63.2%.

Regarding `NCCCc1ccccc1C(=O)Nc1ncc([N+](=O)O)s1`, the cell viability worked out at 65%.

Take `[N-]=[N+]=N[C@H]1C[C@H](n2ccc(=O)[nH]c2=O)O[C@@H]1CO`: the cell viability worked out at 69.1%.

For the molecule `O=C(NC(=O)N1CCCc2ccccc21)c1ccc(Cl)cc1Cl`, the cell viability came to 70.2%.

Take `COc1ccc(-n2cnc3cc(NCc4ccco4)ccc32)cc1`: the cell viability stood at 52%.

As for `O=S(=O)(Nc1ccc(-n2cccc2)cc1)c1ccc(Cl)c(Cl)c1`, the cell viability stood at 64.5%.

`Nc1nc(F)nc2c1ncn2[C@H]1O[C@@H](CO)[C@H](O)[C@@H]1O` yielded a cell viability of 65%.

The molecule `O=C(NCc1ccc2c3c(cccc13)C(=O)N2)c1cccs1` came in with a cell viability of 62.2%.

`O=[N+]([O-])/C(Br)=C/c1ccc(Br)o1` came in with a cell viability of 63.2%.

Molecule `NCC(=O)Nc1ccc(-n2nc(C(F)(F)F)cc2-c2ccc3c(ccc4ccccc43)c2)cc1` gave a cell viability of 80.7%.

`Cc1[nH]c2ccccc2c1CC(=O)N[C@@H](Cc1ccccc1)C(=O)N(C)c1ccccc1` displayed a cell viability of 69.6%.

The molecule `O=C(O)c1sccc1S(=O)(=O)n1ccc2cc(Br)ccc21` had a cell viability of 65.1%.

(Values after the supplement of paper PMC10941209.)
